Data from PubChem BioAssay (EPA / NIEHS).
Calls of active or inactive are those of the source. How the source made its calls: active means hit-call score of the fitted dose curve at least 0.9, where 1 is the maximum; inactive means score below 0.9.

How the values were obtained:
[1] = ATG_E_Box_CIS: Attagene CIS-FACTORIAL HepG2 Assay for human Enhancer Box (E-box) (AID 2282936); conditions: HepG2 E-box cis-reporter transcription, actives raise or lower the signal
Method in brief: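 Measured 24 h post-dosing in HepG2 cells transfected with multiple cis-regulated reporter units, signal being reporter mRNA induction detected by fluorescent RT-PCR with capillary electrophoresis; gain or loss fitted against DMSO.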

[2] = ATG_M_61_CIS: Attagene CIS-FACTORIAL HepG2 Assay for M61 Transcription Factor (Internal Marker) (AID 2282937); conditions: HepG2 Attagene CIS-FACTORIAL M61 internal marker reporter; actives raise or lower the signal
Method in brief: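 Cells were transfected with reporter units under cis-regulatory promoters, treated with chemicals for 24 h, then lysed for RNA. Reporter transcripts were quantified by RT-PCR and capillary electrophoresis, and activity was fitted bidirectionally against DMSO.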

[3] = ATG_EGR_CIS: Attagene CIS-FACTORIAL HepG2 Assay for human Early Growth Response 1 (EGR1) (AID 2282938); conditions: HepG2 Attagene CIS-FACTORIAL EGR reporter mRNA; actives raise or lower the signal
Method in brief: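 Endogenous TF activity in HepG2 liver cells was gauged through cis-promoter reporter constructs transiently transfected. After 24 h dosing, reporter mRNA was quantified by RT-PCR and capillary electrophoresis, and curves fitted in both directions versus DMSO.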

[4] = ATG_ERE_CIS: Attagene CIS-FACTORIAL HepG2 Assay for Estrogen Response Element (ERE) (AID 2282940); conditions: HepG2 ERE cis-reporter, Attagene RNA transcript; actives raise or lower the signal
Method in brief: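 Cells used were human hepatoma HepG2, transfected with multiple reporter transcription units under cis-regulatory promoters. Reporter mRNA, read 24 h post-dosing via fluorescent RT-PCR products on capillary electrophoresis, was fitted bidirectionally relative to DMSO.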

[5] = ATG_Ets_CIS: Attagene CIS-FACTORIAL HepG2 Assay for human Erythroblast Transformation Specific (ETS) (AID 2282941); conditions: HepG2 ETS cis-reporter transcription, actives raise or lower the signal
Method in brief: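 Bidirectional fit versus DMSO of reporter mRNA signal, detected by RT-PCR and capillary electrophoresis in HepG2 cells transiently transfected with cis-element reporters and dosed 24 h.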

[6] = target: Hepatocyte nuclear factor 3-beta (Homo sapiens) (UniProt Q9Y261); assay: ATG_FoxA2_CIS: Attagene CIS-FACTORIAL HepG2 Assay for human Forkhead box A2 (FOXA2) (AID 2282942); conditions: HepG2 cis-reporter transcription factor activity, 24 h; actives raise or lower the signal
Hepatocyte nuclear factor 3-beta (Homo sapiens), sequence (Q9Y261 whole entry, looked up): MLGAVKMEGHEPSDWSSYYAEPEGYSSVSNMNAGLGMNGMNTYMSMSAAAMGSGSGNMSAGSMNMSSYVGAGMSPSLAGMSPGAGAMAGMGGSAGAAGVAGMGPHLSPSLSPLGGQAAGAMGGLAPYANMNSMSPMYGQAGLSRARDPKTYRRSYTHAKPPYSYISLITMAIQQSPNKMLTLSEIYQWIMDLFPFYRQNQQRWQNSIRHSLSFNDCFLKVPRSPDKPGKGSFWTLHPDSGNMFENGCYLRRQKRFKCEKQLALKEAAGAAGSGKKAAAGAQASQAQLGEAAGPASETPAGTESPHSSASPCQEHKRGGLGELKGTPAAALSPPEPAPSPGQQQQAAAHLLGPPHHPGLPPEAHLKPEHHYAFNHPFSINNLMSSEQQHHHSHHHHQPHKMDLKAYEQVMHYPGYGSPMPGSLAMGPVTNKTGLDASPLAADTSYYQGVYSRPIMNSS
Method in brief: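 Endogenous transcription factor activity was read in HepG2 cells carrying transiently transfected cis-promoter reporter units. After 24 h dosing, reporter mRNA was quantified by RT-PCR and capillary electrophoresis, and values fitted bidirectionally versus DMSO.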

[7] = ATG_FoxO_CIS: Attagene CIS-FACTORIAL HepG2 Assay for human Forkhead box O (FoxO) (AID 2282943); conditions: HepG2 Attagene cis-reporter, FoxO element, mRNA; actives raise or lower the signal
Method in brief: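 HepG2 cells transiently transfected with cis-promoter-driven multiple reporter transcription units; 24 h after chemical dosing, reporter mRNA quantified by RT-PCR, fluorescent primer extension, HpaI digestion and capillary electrophoresis. Bidirectional fitting versus DMSO baseline.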

[8] = ATG_GATA_CIS: Attagene CIS-FACTORIAL HepG2 Assay for human GATA Binding Protein (AID 2282944); conditions: HepG2 GATA cis-element reporter, Attagene multiplex mRNA; actives raise or lower the signal
Method in brief: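 Endogenous transcription factor activity was captured through cis-promoter-driven reporters in transfected HepG2 cells. After 24 h exposure, reporter transcripts were quantified by RT-PCR with fluorescent capillary electrophoresis, and responses fitted both directions against DMSO.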

[9] = ATG_GLI_CIS: Attagene CIS-FACTORIAL HepG2 Assay for human Zinc Finger Protein GLI1 (AID 2282945); conditions: HepG2, Attagene cis-factorial reporter mRNA, GLI element; actives raise or lower the signal
Method in brief: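 HepG2 cells transiently transfected with cis-promoter multiplexed reporter units report endogenous transcription factor activity. After 24 h chemical exposure, reporter mRNA was quantified by RT-PCR, 6-FAM labelling, HpaI digestion and capillary electrophoresis, with bidirectional fitting against DMSO.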

[10] = ATG_M_19_CIS: Attagene CIS-FACTORIAL HepG2 Assay for M19 Transcription Factor (Internal Marker) (AID 2282939); conditions: HepG2 Attagene CIS-FACTORIAL M19 internal marker reporter; actives raise or lower the signal
Method in brief: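 Background-control endpoint from a multiplexed HepG2 reporter panel. Cells carrying cis-regulated reporter constructs are treated 24 h, then reporter transcripts are amplified, fluorescently labelled and sized by capillary electrophoresis. DMSO defines baseline.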

Row | SMILES | outcome [1] | outcome [2] | outcome [3] | outcome [4] | outcome [5] | outcome [6] | outcome [7] | outcome [8] | outcome [9] | AC50 [3] | outcome [10] | AC50 [4] | AC50 [1] | AC50 [10] | AC50 [8] | AC50 [9]
1 | BrCCBr | inactive | inactive | inactive | inactive | inactive | inactive | inactive | inactive | inactive |  |  |  |  |  |  | 
2 | N#CCc1ccc(Cl)cc1 | inactive | inactive | inactive | inactive | inactive | inactive | inactive | inactive | inactive |  |  |  |  |  |  | 
3 | Nc1ccc(Cl)cc1C(=O)c1ccccc1 | inactive | inactive |  |  | inactive | inactive | inactive | inactive | inactive | 26.3 µM (active) | inactive |  |  |  |  | 
4 | CC1(C)CCC(Cc2ccc(Cl)cc2)C1(O)Cn1cncn1 (stereo unspecified) | inactive | inactive | inactive |  | inactive | inactive |  | inactive | inactive |  |  | 7.52 µM (active) |  |  |  | 
5 | CCOP(=O)(CN(CCO)CCO)OCC | inactive | inactive | inactive | inactive | inactive | inactive | inactive | inactive | inactive |  |  |  |  |  |  | 
6 | COc1cccc(C=O)c1 | inactive | inactive | inactive |  | inactive | inactive | inactive | inactive | inactive |  |  |  |  |  |  | 
7 | C1CCC(NC2CCCCC2)CC1 | inactive | inactive | inactive |  | inactive | inactive | inactive | inactive | inactive |  |  | 28.8 µM (active) |  |  |  | 
8 | O=[N+]([O-])c1ccc(O)c([N+](=O)[O-])c1 | inactive | inactive | inactive |  | inactive | inactive | inactive | inactive | inactive |  | inactive |  |  |  |  | 
9 | CNC | inactive | inactive | inactive |  | inactive | inactive | inactive | inactive | inactive |  | inactive |  |  |  |  | 
10 | Nc1cccc2ccccc12 |  | inactive | inactive | inactive | inactive | inactive | inactive | inactive | inactive |  |  |  | 32.1 µM (active) |  |  | 
11 | CCC(=O)c1ccccc1 | inactive | inactive | inactive | inactive | inactive | inactive |  | inactive | inactive |  |  |  |  |  |  | 
12 | C[C@]12CC[C@H](O)CC1=CC[C@@H]1[C@@H]2CC[C@]2(C)C(=O)CC[C@@H]12 | inactive | inactive | inactive |  | inactive | inactive |  | inactive | inactive |  |  | 0.987 µM (active) |  |  |  | 
13 | COC(=O)c1sccc1S(=O)(=O)NC(=O)Nc1nc(C)nc(OC)n1 | inactive | inactive | inactive |  | inactive | inactive |  | inactive | inactive |  | inactive |  |  |  |  | 
14 | O=C(Nc1ccc2[nH]ccc2c1)c1cc2cc(F)ccc2n1Cc1cccc(F)c1 |  | inactive |  |  | inactive | inactive |  | inactive | inactive | 11 µM (active) |  |  | 19.2 µM (active) | 13.7 µM (active) |  | 
15 | CCN(CC)C(=O)Cl | inactive | inactive | inactive |  | inactive | inactive | inactive | inactive | inactive |  |  | 27.7 µM (active) |  |  |  | 
16 | COc1ccccc1OC | inactive | inactive | inactive | inactive | inactive | inactive | inactive | inactive | inactive |  |  |  |  |  |  | 
17 | O=C/C=C/c1ccccc1 | inactive | inactive | inactive |  | inactive | inactive | inactive | inactive | inactive |  | inactive |  |  |  |  | 
18 | CCC1(c2ccc(N)cc2)CCC(=O)NC1=O (stereo unspecified) | inactive | inactive | inactive | inactive | inactive | inactive | inactive | inactive | inactive |  |  |  |  |  |  | 
19 | C=CC#N | inactive | inactive | inactive |  | inactive | inactive |  | inactive | inactive |  |  | 71.5 µM (active) |  |  |  | 
20 | COc1ccc(C=O)cc1OC | inactive | inactive | inactive |  | inactive | inactive |  | inactive | inactive |  | inactive |  |  |  |  | 
21 | COc1ccc(C=O)cc1 | inactive | inactive | inactive | inactive | inactive | inactive | inactive | inactive | inactive |  |  |  |  |  |  | 
22 | CC(C)(OO)c1ccccc1 |  | inactive | inactive | inactive | inactive | inactive | inactive | inactive | inactive |  |  |  | 55.2 µM (active) |  |  | 
23 | Cc1ccc2ccccc2c1C | inactive | inactive | inactive |  | inactive | inactive | inactive | inactive | inactive |  | inactive |  |  |  |  | 
24 | CCOC(=O)/C=C(C)/C=C/C[C@@H](C)CCCC(C)C |  | inactive |  | inactive | inactive | inactive |  |  |  | 158 µM (active) |  |  | 106 µM (active) |  | 158 µM (active) | 149 µM (active)
25 | COP(=S)(OC)Oc1ccc(Sc2ccc(OP(=S)(OC)OC)cc2)cc1 | inactive | inactive |  |  | inactive | inactive |  | inactive | inactive | 29.8 µM (active) | inactive |  |  |  |  | 
26 | CC(C)(c1ccc(OCC2CO2)cc1)c1ccc(OCC2CO2)cc1 (stereo unspecified) |  | inactive |  | inactive | inactive | inactive | inactive | inactive | inactive |  | inactive |  | 52.4 µM (active) |  |  | 
27 | C=CCc1ccc(OC)cc1 | inactive | inactive |  |  | inactive | inactive |  | inactive | inactive |  |  |  |  |  |  | 
28 | O=Cc1cccc(Oc2ccccc2)c1 | inactive | inactive |  |  | inactive | inactive | inactive | inactive | inactive |  | inactive |  |  |  |  | 
29 | ClCC(Cl)CCl | inactive | inactive |  |  | inactive | inactive | inactive | inactive | inactive |  | inactive |  |  |  |  | 
